Laboratory results reported in PubChem BioAssay (EPA / NIEHS).
The source made the active and inactive calls. The calls were made as follows: active = hit-call score of the fitted dose curve at least 0.9, where 1 is the maximum; inactive = score below 0.9.

Assay: ATG_NRF2_ARE_CIS: Attagene CIS-FACTORIAL HepG2 Assay for human Nuclear Factor Erythroid 2 Related Factor 2 (NFR2) response to Antioxidant Response Elements (ARE) (AID 2282992)
Details: HepG2 Attagene ARE/NRF2 reporter, transcription factor activity; actives raise or lower the signal
Description: ATG_CIS is a cell-based, multiplexed-readout assay that uses HepG2, a human liver cell line, with measurements taken at 24 hours after chemical dosing in a 24-well plate.ATG_NRF2_ARE_CIS is one of 52 assay component(s) measured or calculated from the ATG_CIS assay. It is designed to make measurements of mRNA induction, a form of inducible reporter, as detected with fluorescence intensity signals by Reverse transcription polymerase chain reaction (RT-PCR) and Capillary electrophoresis technology.Data from the assay component ATG_NRF2_ARE_CIS was analyzed into 1 assay endpoint. This assay endpoint, ATG_NRF2_ARE_CIS, was analyzed with bidirectional fitting relative to DMSO as the negative control and baseline of activity. Using a type of inducible reporter, measures of mRNA for gain or loss-of-signal activity can be used to understand the reporter gene at the transcription factor-level as they relate to the gene NFE2L2. Furthermore, this assay endpoint can be referred to as a primary readout, because this assay has produced multiple assay endpoints where this one serves a reporter gene function. To generalize the intended target to other relatable targets, this assay endpoint is annotated to the dna binding intended target family, where the subfamily is basic leucine zipper.
Human liver HepG2 cells are transiently transfected with multiple reporter transcription units (MRTUs) in 6-well plates using FuGene 6 reagent (Roche; 3 ml FuGene/1 mg DNA). The MRTU constructs are regulated by a cis-regulating element (promoter). […] A major difference between the CIS and TRANS system is that in CIS activities of endogenous TFs are measured, whereas the TRANS assay evaluates changes in activities of exogenous, chimeric NR-Gal4 proteins. […] At the end of 24 hour incubation, total RNA was isolated using TriZol reagent (Invitrogen). The isolated RNA is then reverse-transcribed using oligo(dT) primer and Mo-MLV reverse transcriptase (Invitrogen) with DNAse I (Ambion) treatment for 30 min. The one-tenth of the produced cDNA was amplified by PCR using Taq DNA polymerase (Invitrogen) and two reporter sequence-specific primers. The PCR products were fluorescently labeled by primer extension with 6-arboxyfluorescein (6-FAM) 5'-labeled reporter sequence-specific primer (2 min at 95 C, 20 s at 68 C and 10 min at 72 C) and these products were digested with 5U of HpaI (New England Biolabs) for 2h at 37 C. The fragments were purified using Qiaquick PCR columns (Qiagen), analyzed on an ABI 3130xL genetic analyzer (Applied Biosystems) with peak positions identified by using a set of X-rhodamine (ROX)-labeled MapMarker1000 molecular weight standards (BioVentures). The raw capillary electrophoresis data was processed using Attagraph software (Attagene).

SMILES | outcome | AC50
O=C(O)CCC(=O)O | inactive | –
c1ccc(-c2nc3ccccc3[nH]2)cc1 | inactive | –
Clc1cc(Cl)c(Cl)c(Cl)c1Cl | inactive | –
CCCCCCCCCCCC(=O)OCC | inactive | –
CC(Cl)COP(=O)(OCC(C)Cl)OCC(C)Cl (stereo not given) | inactive | –
C[N+](C)(C)CCCNS(=O)(=O)C(F)(F)C(F)(F)C(F)(F)C(F)(F)C(F)(F)C(F)(F)C(F)(F)C(F)(F)F | inactive | –
Nc1cccc(N)n1 | inactive | –
Cc1cc(=O)[nH]c(=O)[nH]1 | inactive | –
CCCCCCCCC(CO)CCCCCC (stereo not given) | – | 81.3 µM (active)
C1CNCCN1 | inactive | –
O=C1CCCCCCCCCCC1 | inactive | –
CCCC(CC)c1ccccc1 (stereo not given) | – | 165 µM (active)
C=C[C@@]1(C)CC(=O)[C@]2(O)[C@@]3(C)[C@@H](O)CCC(C)(C)[C@@H]3[C@H](O)[C@H](OC(C)=O)[C@@]2(C)O1 | – | 2.95 µM (active)
COc1cc(O)c(C(=O)c2ccccc2)cc1S(=O)(=O)O | inactive | –
Nc1ccc(C(=O)OCCCOC(=O)c2ccc(N)cc2)cc1 | inactive | –
CCCCCCCCCCCCC | inactive | –
CCc1cccc(C)c1N | inactive | –
C=CC(=O)OCCCCCCCCCC | – | 94.5 µM (active)
CCOC(=O)/C=C\C(=O)OCC | – | 11.4 µM (active)
CCCCCCO | inactive | –

SMILES | outcome | AC50
CCCCC1C(=O)N(c2ccccc2)N(c2ccccc2)C1=O | – | 6.46 µM (active)
C=CC(=O)NCOCCCC | – | 66.5 µM (active)
CCCC=C(C=O)CC | inactive | –
CCC(C)C(=O)OCCc1ccccc1 (stereo not given) | inactive | –
CCCCNS(=O)(=O)c1ccc(C)cc1 | inactive | –
CC(C)(c1ccccc1)c1ccc(Nc2ccc(C(C)(C)c3ccccc3)cc2)cc1 | inactive | –
CCCCCCCCCCCCCCCCCCOS(=O)(=O)O | – | 13.7 µM (active)
CC(C)COC(=O)CC(C(=O)OCC(C)C)S(=O)(=O)O (stereo not given) | inactive | –
Nc1ccc(C(=O)O)cc1 | inactive | –
C1CCSC1 | inactive | –
CC(C)(C)N | inactive | –
[Cl][Eu]([Cl])[Cl] | inactive | –
CC(=O)C(C)C | inactive | –
CCC1COC(=O)O1 (stereo not given) | inactive | –
CCCCC(CC)COC(=O)/C=C/c1ccc(OC)cc1 (stereo not given) | inactive | –
CCCCc1ccc(Cl)cc1 | inactive | –
C=CCNCC=C | inactive | –
CC(C)C(=O)OCCc1ccccc1 | inactive | –
COc1ccc(-c2coc3cc(O)cc(O)c3c2=O)cc1 | – | 27.2 µM (active)
O=C(OCCc1ccccc1)c1ccccc1 | inactive | –
